Bioassay records: PubChem, National Center for Advancing Translational Sciences (NCATS)
D3 antag – antagonists of human D3 dopamine receptor | P35462 | D3R cells, DiscoveRx beta-arrestin luminescence, antagonist mode; active compounds read low | max response, negative = inhibition, % | actives 2.5% (n = 360,000) | AID 652054; in the data active = max response below about -50%; inconclusive = no clear call, values can overlap the other calls; also: % is scaled to controls: 0 for no effect and ±100 for the full control effect
Target sequence (P35462 whole entry, looked up): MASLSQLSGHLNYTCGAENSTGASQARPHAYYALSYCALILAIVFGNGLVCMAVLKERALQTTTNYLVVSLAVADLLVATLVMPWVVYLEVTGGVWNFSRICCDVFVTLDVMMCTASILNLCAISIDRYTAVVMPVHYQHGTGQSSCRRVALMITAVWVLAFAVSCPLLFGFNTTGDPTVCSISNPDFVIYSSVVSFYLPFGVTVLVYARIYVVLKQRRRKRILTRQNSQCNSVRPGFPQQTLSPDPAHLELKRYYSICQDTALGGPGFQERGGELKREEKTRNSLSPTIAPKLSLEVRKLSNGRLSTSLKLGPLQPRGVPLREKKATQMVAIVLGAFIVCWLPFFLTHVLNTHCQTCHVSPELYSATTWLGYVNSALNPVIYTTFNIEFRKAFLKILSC
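Cells expressing the human receptor were seeded at 1500 cells/well, incubated overnight at 37 degrees C in 5% CO2, then exposed to library compounds with dopamine controls for 90 minutes at 37 degrees C before luminescent detection.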
TSHR antag – human thyrotropin receptor antagonism; TSHR-expressing cells, TSH-stimulated cAMP HTRF, 2 h; active compounds read low; activity change, negative = inhibition, % at 11.5 µM; actives 0.2% (n = 330,000); AID 504810;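 active = activity change below a set negative limit, meaning inhibition stronger than a set level, cut at about -70% in these data; inconclusive = activity change between two set negative limits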; also: % is scaled to controls: 0 for no effect and ±100 for the full control effect
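TSHR-expressing cells, 200/well, pre-treated with compound, then stimulated with EC80 TSH (4nM final) for 2 hours at 37 deg C. cAMP measured by competitive HTRF: anti-cAMP cryptate antibody in lysis buffer plus cAMP-d2, read after 30 minutes at room temperature.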
B2AR arrestin – agonists driving beta-arrestin recruitment to human beta2-adrenergic receptor. P07550. beta-arrestin recruitment to beta2AR, cell-based reporter. Potency, µM (series often up to 46.1 µM), inactives show at the top dose activation, most hits filed as activators. actives 0.02% (n = 330,000); active = well fitted activation curve with a large enough effect; inconclusive = small, poorly fitted or top-dose-only effect;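 also: potency is read from the fitted curve at half-maximal effect; 0% = DMSO controls and full agonism = EC100 isoproterenol or metaproterenol; nearly all actives have a fitted effect of over 65% in size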
DRD3 agonist – agonists of human D3 dopamine receptor; actives 0.58% (n = 410,000); max activation, %; D3R DiscoveRx beta-arrestin cells, luminescence, 90 min; P35462; in the data active = max activation above about 30%; also: 0% is about no effect
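Agonist-mode cell screen: cells plated at 1500/well and incubated overnight at 37 °C, then exposed to library compounds for 90 min at 37 °C. Detection reagent was added for 30–60 min at room temperature, and luminescence was read.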
Active calls of the source: *; u = inconclusive; x = no result given; ! = a repeat was not active. Rows were chosen to be rich in hits. Some 2.9% of all compounds tested hit in one or more screens of this group.

SMILES | D3 antag | TSHR antag | B2AR arrestin | DRD3 agonist
COc1ccccc1S(=O)(=O)Cc1ccc(C(=O)N2CCN(c3ccccc3)CC2)o1 | 0.0 | -6.2 | 0.3% | 3.2
N#CC(C#N)=C1C=CC=CN1/C(=C\c1ccccc1)C(=O)c1cccs1 | -27.3 | 29.4 | 4.7% | -18.2
CC1(C)N=C(c2cccc(F)c2)C(=O)N1 | 16.0 | -6.4 | -0.9% | 43.4*
COc1cccc(CN2CCN(Cc3ccc4c(c3)OCCO4)CC2CCO)c1 (centres undefined) | -28.2 | 26.8 | -0.7% | -13.1
CCc1ccc(NC(=O)C(CC)n2c(=O)c(-c3ccccc3NC(C)=O)nc3ccccc32)cc1 (centres undefined) | x | x | x | -14.0
CCOc1ccc2nc(N(CCCN(C)C)C(=O)c3ccc4c(c3)CCCC4)sc2c1 | -84.3* | 14.4 | -0.5% | -22.9
CC1(C(=O)Nc2ccc3c(c2)OCO3)CCN1C(=O)CCc1cccs1 (centres undefined) | 0.0 | x | x | 7.2
Cc1ccc(CN2CCN(Cc3ccccc3)C(CCO)C2)s1 (centres undefined) | -52.9* | -4.5 | -0.9% | -13.2
Cc1cc(NC(=O)CSc2nc3cc(Cl)ccc3o2)no1 | 8.0 | -2.7 | -0.4% | 4.7
CCc1ccc(CNC(=O)c2cnc3sc(N4CCOCC4)nn3c2=O)cc1 | x | x | x | 17.0
CCOc1ccc(/C(O)=C2/C(=O)C(=O)N(c3ncccn3)C2c2ccccc2)cc1 (centres undefined) | 2.1 | -24.0 | -0.6% | -2.5
O=C(O)c1ccc(-n2c(-c3ccc(Br)cc3)n[nH]c2=S)cc1 | -88.9* | 12.2 | 0.1% | 4.7
N#CCCn1c2ccccc2c2nc3ccccc3nc21 | -51.8* | -4.0 | 0.3% | -3.5
CCOc1ccc(CN2C(=O)c3ccccc3Sc3ccc(C(=O)NCc4ccc5c(c4)OCO5)cc32)cc1 | x | x | x | -2.7
O=C(Nc1ccn(CCCNCc2cccc3ccccc23)c(=O)n1)OCc1ccccc1 | -50.6* | x | x | -13.7
O=c1c2ccccc2[nH]c(=S)n1CCN1CCc2ccccc2C1 | -89.7* | -6.0 | -0.1% | -27.1
CN(CC(=O)Nc1cc(S(=O)(=O)N2CCCCCC2)ccc1Cl)Cc1ccc2c(c1)OCO2 | -53.8* | -6.5 | 0.0% | -21.8
Cc1ccccc1OCCOCCN1CCCCCC1 | u | 5.6 | -0.2% | -12.1
CS(=O)(=O)c1ccc2nc(NC(=O)Nc3ccc(Cl)c(Cl)c3)sc2c1 | 23.5 | -1.8 | 0.1% | 55.4*
Cc1ccc(C(=O)O/N=C/c2c(N3CCOCC3)n(C)c3ccccc23)cc1 | 46.1 | -11.6 | -0.2% | 53.4*
CC(OCCN1CCCC1)(c1ccc(F)cc1)c1ccc(F)cc1 | -75.9* | 3.9 | -0.4% | -48.4
Fc1cccc(CN2CCC(Cc3ccccc3)CC2)c1 | -52.6* | -3.6 | 0.0% | -4.6
COCCNC(=O)C(c1ccc(C)cc1)N(Cc1ccccc1)C(=O)CCC(=O)Nc1ccccn1 (centres undefined) | -7.8 | 0.9 | -0.1% | -4.1
Cn1c(=O)[nH]c(=O)c2c1nc(NN)n2CCOc1ccccc1 | 12.9 | -1.8 | 0.2% | 7.4
COC(=O)c1ccc(CN2C(=O)NC3(CCC(C)CC3)C2=O)o1 (centres undefined) | -64.6* | -5.7 | 0.2% | -2.8
SMILES | D3 antag | TSHR antag | B2AR arrestin | DRD3 agonist
COC(=O)[C@@H](NC(=O)NC1CCN(Cc2ccccc2)CC1)C(C)C | -52.8* | -9.8 | -0.2% | -17.8
CCc1ccc(S(=O)(=O)c2cnc3ccc(OC)cc3c2N2CCCC(C)C2)cc1 (centres undefined) | x | x | x | -14.4
O=C(NN1C(=O)c2cc(Br)ccc2NC1c1cc(Br)cc(Br)c1O)c1ccncc1 (centres undefined) | -66.2* | -7.0 | -0.4% | -16.0
COCCn1c(C)cc(C(=O)CSc2nc3ccccc3c(=O)n2Cc2ccco2)c1C | 16.2 | -21.9 | -0.2% | 43.4*
CCOc1ccc2nc(NC(=O)CS(=O)(=O)c3ccc(Cl)cc3)sc2c1 | x | x | x | 29.4
O=C(Nc1ccc(F)c(Cl)c1)C1CCN(c2ncccn2)CC1 | x | x | x | 6.8
Nc1c(SCCC(=O)O)ccc2c1C(=O)c1ccccc1C2=O | -56.2* | 8.1 | 2.3% | -8.3
CC1(C)c2ssc(=S)c2-c2ccccc2N1C(=O)c1ccco1 | -20.6 | -74.2* | -0.9% | -5.2
COC(=O)c1ccc(C2C(C(C)=O)=C(C)Nc3ncnn32)cc1 (centres undefined) | -73.9* | -1.1 | 7.1% | -3.2
O=C(/C=C/c1cccc(F)c1)NC1CCN(Cc2ccccc2)CC1 | u | -2.2 | -0.1% | -8.7
CCN(CCC(=O)Nc1cc(OC)cc(OC)c1)Cc1ccccc1 | -66.8* | 5.2 | -0.3% | -6.9
COc1cc([C@@H]2c3cc4c(cc3C(O[C@@H]3O[C@@H]5CO[C@@H](C)O[C@H]5[C@H](O)[C@H]3O)C3COC(=O)[C@@H]32)OCO4)cc(OC)c1OP(=O)(O)O (some centres undefined) | x | x | x | -5.8
O=[N+]([O-])c1cc([N+](=O)[O-])c(Oc2cccc3c2CCCC3)cc1NN1CCCCC1 | -17.4 | x | x | -6.0
O=C1[C@@H]2[C@H]3CC[C@H](C3)[C@@H]2C(=O)N1CCCCN1CCN(c2ncccn2)CC1 | x | x | x | -10.0
COc1ccc(CNC(=O)C(C)Sc2ccc(C)cc2)cc1 (centres undefined) | 3.4 | -10.9 | -0.1% | 3.2
C=CC(C)(C)c1c(O)c(CC=C(C)C)c(O)c2c(=O)c3ccc(O)c(O)c3oc12 | 81.3 | x | x | 89.5*
C=CCN1CCN(C(c2ccccc2OC)c2nnnn2C(C)(C)C)CC1 (centres undefined) | -7.6 | -4.1 | -0.2% | -2.5
COc1cc(OC)c(OC)cc1CN1CCc2nc(N3CCN(c4ccccc4F)CC3)ncc2C1 | x | x | x | -9.7
CC(=O)Nc1cc(C(=O)Nc2ccc3c(c2)N(C)C(=O)c2ccccc2S3)ccc1C | x | x | x | -0.9
COc1nnc(-c2ccc(N3CCOCC3)c(NC(C)=O)c2)c2ccccc12 | -52.4* | 4.6 | -0.2% | -8.0
O=C(Nc1ccc(S(=O)(=O)Nc2nccs2)cc1)c1cc(-c2ccccc2Cl)nc2ccccc12 | -85.2* | -9.1 | 0.2% | 2.2
Cc1ccc(C)c(OCCCN2CCc3ccccc3C2)c1 | -88.6* | -6.6 | -0.4% | -12.4
CC1CCN(CCOc2cccc(Br)c2)CC1 | -75.4* | 9.5 | 0.3% | 3.2
O=C1NC(=S)SC1=Cc1ccccc1Cl | 16.4 | x | x | 37.7*
CC(C)N(Cc1ccccc1)C(=O)Cn1ncc2c3ccccc3n(Cc3ccccc3)c2c1=O | x | x | x | 0.2
SMILES | D3 antag | TSHR antag | B2AR arrestin | DRD3 agonist
O=C(CN1CCN(C2CCCCC2)CC1)c1c[nH]c2ccccc12 | -68.9* | 16.7 | 0.1% | -1.6
O=[N+]([O-])c1cc(CN2CCN(c3ccccc3)CC2)c(O)c2ncccc12 | -109.1* | -19.4 | -0.5% | -43.2
COc1ccc(Cl)cc1NC(=O)c1cn(C2CCCC2)c(=O)c2c1c1ccccc1n2C | x | x | x | -6.1
COc1ccc(-c2cc3ccccc3n2CC(O)CN2CCCCC2)cc1 (centres undefined) | -87.2* | 3.0 | -0.9% | -21.9
CCCOc1ccc(C2=CC(=O)C[C@H](c3ccc(OC)cc3)C2)cc1 | 50.6 | -2.2 | -0.3% | 36.1*
COc1ccc(-c2cc3nc(-c4ccc(C)cc4)cc(C(F)(F)F)n3n2)cc1 | x | x | x | 4.7
COc1ccc(CN2CCCN(C)CC2)c(OC)c1C | -18.6 | -118.6* | -0.3% | -17.2
